The results in this text go back to PubChem BioAssay (NCI).

The panel holds about 79,000 compounds, 15% with a hit somewhere; the sample as a whole holds those more often. Unmarked numbers belong to inactive results. Active and inactive are the calls of the source. Rule as the data show it: active = growth inhibition above about 70%; inactive = the rest.

The nature of test [1]: NCI Yeast Anticancer Drug Screen. Data for the rad50 strain (AID 155).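 Also: 0% = growth of vehicle-only cultures of the same strain.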 Conditions: S. cerevisiae rad50 strain growth inhibition; at 50.0 µM; hits give high values. An outline of the steps:
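Yeast carrying a defined DNA repair defect were exposed to test compounds, and growth was compared with vehicle-treated controls to give percent inhibition.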

Test [2] in a line: NCI Yeast Anticancer Drug Screen. Data for the mec2-1 strain (AID 157). As to conditions: S. cerevisiae mec2-1 strain, at 50.0 µM, hits give high values. An outline of the steps: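 Vehicle-treated cultures served as reference for growth inhibition of compound-exposed mec2-1 yeast.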
The nature of test [3]: NCI Yeast Anticancer Drug Screen. Data for the sgs1 mgt1 strain (AID 161).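 Also: 0% = growth of cultures given vehicle only.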 As to conditions: S. cerevisiae sgs1 mgt1 strain, at 50.0 µM, hits give high values. The essentials: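 Inhibition of yeast growth, normalised to vehicle-treated controls, is reported for a strain bearing genetic alterations in DNA damage repair.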
Test [4] can be described thus: NCI Yeast Anticancer Drug Screen. Data for the cln2 rad14 strain (AID 165).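 Also: 0% = growth equal to vehicle treated cultures.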 As to conditions: S. cerevisiae cln2 rad14 strain, at 50.0 µM, hits give high values. The essentials: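 Each compound was tested on cln2 rad14 yeast. Inhibition of growth was calculated against vehicle-exposed controls.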
A short description of test [5]: NCI Yeast Anticancer Drug Screen. Data for the mlh1 rad18 strain (AID 175). As to conditions: S. cerevisiae mlh1 rad18 strain growth inhibition; at 50.0 µM; hits give high values. The essentials:
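Vehicle-treated cultures served as the reference for growth inhibition in a yeast strain carrying DNA damage repair alterations exposed to each compound.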

A short description of test [6]: NCI Yeast Anticancer Drug Screen. Data for the bub3 strain (AID 167). As to conditions: S. cerevisiae bub3 mutant strain, at 50.0 µM, hits give high values. An outline of the steps: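 Compounds were applied to a genetically altered yeast strain carrying a cell-cycle control defect. Growth inhibition was scored against vehicle-treated controls.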

Turning to `COC(=O)[C@@]1(C(C)CC(=O)O)CCCCC1=O` (stereo partly specified), the growth inhibition in test [1] was -11.6%; in test [2], -16.4%; in test [3], -38.2%; in test [4] it was -7.35%; in test [5], -13.2%.
`CCCOC(=O)/C=C/c1ccc(OC)cc1`: the growth inhibition in test [1] was -10.7%; in test [2] it was -18.9%; in test [3] it was -16.1%; in test [4] it was -12.2%; in test [5], -27.4%.
For `CC(=O)c1cccc(NC(=O)Nc2cccc3ccccc23)c1`, in that order: 0.45%, 5.7%, 14.9%, 2.75% and 2.7%.
For `CC(C)(c1ccsc1)c1sccc1C(=O)O`, in that order: -4.7%, 2.95%, 8.55%, -19.4% and 16.2%.
For `CCn1c(=O)c2[nH]c(Cl)nc2n(CC(C)Cl)c1=O` (stereo unspecified), in that order: 19.1%, -5%, 6.15%, 17.8% and 19.1%.
Turning to `NC(N)=NC(N)=Nc1cnccn1`, the growth inhibition is 13.7% in test [1]; 6.8% in test [2]; 2.5% in test [3]; 15.8% in test [4]; 15.2% in test [5].
For `c1ccc(C(c2ccccc2)c2cc(-c3cc(C(c4ccccc4)c4ccccc4)[nH]n3)n[nH]2)cc1`, in that order: -9.25%, 21.4%, -7.55%, -28.6% and 6.25%.
Consider `CC1OC(c2ccc3c(c2O)C(=O)C2=C(C3=O)C3(O)C(=O)CC(C)(O)CC3(O)C=C2)CC(O)C1O` (stereo unspecified), for which the growth inhibition in test [1] was -19.2%; in test [2] it was -23.1%; in test [3] it was -19.4%; in test [4] it was -8.1%; in test [6], -21.8%; in test [5], -5.5%.
For `CCN(CC)CCOC(=O)c1ccc(N=Nc2cc(NC(C)=O)ccc2O)cc1`, the growth inhibition in test [1] was 3.35%; in test [2] it was -3.7%; in test [3], -0.7%; in test [4], 4.15%; in test [5], 5.05%.
For `COC1=CC(=O)N(C)C(O)C1(C#N)OC1OC(CO)C(O)C(O)C1O` (stereo unspecified), in that order: 5.25%, -12.8%, -7.5%, 18.6% and -40.9%.
For `CC1(n2nc(-c3ccccc3)n(-c3ccccc3)c2=O)CSC1`, in that order: -8.4%, -22.9%, -31.1%, -15.9% and -7.1%.
For `Nc1ccc(S(=O)(=O)/N=C(\NS(=O)(=O)c2ccc(N)cc2)c2ccccc2)cc1`, in that order: 15.7%, 0.65%, 12.2%, 16.2% and 1.45%.
Regarding `COc1ccc(-c2cc(C(=O)O)c3cc4ccccc4cc3n2)cc1Br`, the growth inhibition in test [1] is 8.6%; in test [2], -15.9%; in test [3], 13.7%; in test [4] it was 24.3%; in test [5], 10.9%.
As for `CN(C)c1cccc(/C=C(\C#N)c2ccccc2)c1`, the growth inhibition is 2.85% in test [1]; 13.8% in test [2]; 35.5% in test [3]; 28.8% in test [4]; 15.2% in test [5].
For `O=C(OCCO)c1ccccc1O`, in that order: 2.95%, -0.8%, -34%, 3.3% and 1.35%.
In the case of `O=C(CSc1nnc(Cc2ccccc2)o1)Nc1ccc(Cl)cc1Cl`, the growth inhibition in test [1] is -18.8%; in test [2] it was -41%; in test [3], -41.3%; in test [4], -10.7%; in test [5] it was -14%.
With `O=C(c1ccc(O)cc1)C1N=NCC1c1ccccc1` (stereo unspecified), the growth inhibition is -15.8% in test [1]; -9.8% in test [2]; -11.8% in test [3]; 56.8% in test [6]; 13.8% in test [5].
For `O=C(/C=C/c1ccsc1)c1ccsc1`, in that order: -38.9%, -51.9%, -22.9%, 9.5% and -3.05%.
For `CSc1nc2nc[nH]c(=O)c2[nH]1`, in that order: -3.55%, -11.6%, -5.75%, -5.35% and -2.5%.
Turning to `Cc1cc2c(-c3ccc(Cl)cc3)oc(-c3ccc(Cl)cc3)c2cc1C`, the growth inhibition was -7.35% in test [1]; 15.8% in test [2]; -6.35% in test [3]; -15.4% in test [6]; -9.5% in test [5].
Consider `CCOC(=O)Nc1cc2c(c(N)n1)N=C(c1ccc(Cl)cc1Cl)CN2`, for which the growth inhibition in test [1] was 33.4%; in test [2] it was -29.5%; in test [3] it was 25.6%; in test [6] it was -6%; in test [5], -8.45%.
For `CCN1OCC(C)(C(=O)OC)C1C` (stereo unspecified), in that order: -13.9%, -13.1%, -10.7%, 9.9% and -21.1%.
For `Cc1cc2c3c(nc2c2cc[nH]c(C)c12)CCCC3`, in that order: 88.2% (active), 92% (active), 92% (active), 90.8% (active) and 91% (active).
For `O=C(O)C1C2C=CC(O2)C1C(=O)Nn1cccc1` (stereo unspecified), in that order: 6.5%, -7.5%, -17.6%, -16.6% and -6.75%.
